Test results taken from PubChem BioAssay (NCATS).
Records with an inconclusive call do not appear. Activity calls are given as the source filed them. Calls come from the whole dose curve; as a rule, active = well fitted inhibition curve with a large enough effect; inconclusive = small, poorly fitted or top-dose-only effect; inactive = flat fitted curve, though single readings scatter.

System: CRL-7250
Assay: qHTS assay to identify novel small-molecules to repurpose for Merkel cell carcinoma treatment (AID 1296009); note: nearly all actives have a fitted effect of over 60% in size
Conditions: MCC and control cell lines, CellTiter-Glo viability, 72 h; at 44.8 µM (top of the series) unless noted
Summary of the method: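 Luminescence from CellTiter-Glo, read 10 min after addition at room temperature, reported viability following a 72 hr, 37 degree celsius treatment with NPC or MIPE compounds in titration; values normalized to plate controls.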

Structure (SMILES)	outcome
CCOC(=O)C(=O)CCCCCCl	inactive
Nc1ccc(S(=O)(=O)Nc2ccccc2)cc1	inactive
COc1ccc2cc(CCC(C)=O)ccc2c1	inactive
O=C(C=Cc1ccc(/C=C/C(=O)Nc2ccc(C3=NCCN3)cc2)cc1)Nc1ccc(C2=NCCN2)cc1	inactive
COc1cc2c(cc1OC)C(=O)CC2	inactive
CC(C)OC(=O)c1cc(C(=O)OC(C)C)cc([N+](=O)[O-])c1	inactive [at 92 µM]
CCOc1cc(C(=O)Nc2ccc(Cl)c(-c3nc4ccccc4[nH]3)c2)cc(OCC)c1OCC	inactive
CC(C)(C)C(O)/C=C/c1ccc2c(c1)OCO2 (stereo not drawn)	inactive
C1=CC2C3C=CC(C3)C2C1 (stereo not drawn)	inactive [at 92 µM]
CCOC(=O)[C@@H](N)CCC(=O)N[C@@H](CSCc1ccccc1)C(=O)N[C@@H](C(=O)OCC)c1ccccc1	inactive
CC(C)(C)COc1ccc(-n2cc(C(=O)O)cn2)cc1C#N	inactive
O=C(Nc1cccc(C2=NCCN2)c1)Nc1cccc(C2=NCCN2)c1	inactive [at 17.4 µM]
Cc1cccc(Nc2nc(N[C@@H]3CCCC[C@H]3N)ncc2C(N)=O)c1	inactive
CC(C)(C)C(=O)Oc1ccc2c(c1)nc(NC(=O)c1cccc([N+](=O)[O-])c1)n2CCCO	inactive
Cc1nnc(C(C)C)n1C1CC2CCC(C1)N2CC[C@H](NC(=O)C1CCC(F)(F)CC1)c1ccccc1 (stereo partly drawn)	inactive
Clc1ccc2ncc(-c3cccc(NC4CNC4)n3)n2c1	inactive
Cc1cccc(C)c1NC(=O)c1ccccc1C(=O)O	inactive
CC(C)(C)c1cc(C(C)(C)C)c(NC(=O)c2c[nH]c3ccccc3c2=O)cc1O	inactive
